# Screens deposited in PubChem BioAssay by National Center for Advancing Translational Sciences (NCATS).
# HT1080 IDH1KD tx – qHTS for induction of synthetic lethality in tumor cells producing 2HG: qHTS for the HT-1080-IDH1KD cell line; AID 686971, 2013; 360,000 compounds, 2% hits; Potency, µM (series often up to 46.1 µM), for inactives: top-dose activity, negative = toxicity, hits mostly cytotoxic; HT-1080 IDH1 knockdown viability, ATP luminescence, 48 h;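 note: potency is the fitted concentration of half-maximal effect; 0% = DMSO wells and -100% = cell-free medium wells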
#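 Assay cells: HT-1080 with IDH1 knockdown, 750 per well, RPMI/5% FBS. Exposure: 48 h at 37 °C following 2 h pre-incubation. Read: CellTiter-Glo luminescence; fitted concentration-response, curve class assigned.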
# TDP1 cell CPT – qHTS for Inhibitors of human tyrosyl-DNA phosphodiesterase 1 (TDP1): qHTS in cells in presence of CPT; chicken DT40 Tdp1-/-;hTDP1 cells + 20 nM CPT, ATP luminescence, 48 h; Potency, µM (titrated, usually from 46.2 µM), for inactives: at the top dose activity change, negative = growth inhibition, actives largely listed as inhibitors; 420,000 compounds, 12% hits; AID 686979, 2013; note: potency is the fitted concentration of half-maximal effect; nearly all actives have a fitted effect of over 55% in size
#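 Cell growth measured by CellTiter-Glo luminescence after a minimum 48 h, 37 C compound exposure with 20 nM CPT in Tdp1-knockout DT40 cells stably expressing hTDP1, seeded 400/well; qHTS titration format.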
# TDP1 cell noCPT – qHTS for Inhibitors of human tyrosyl-DNA phosphodiesterase 1 (TDP1): qHTS in cells in absence of CPT; DT40 Tdp1-/- hTDP1 cells, no CPT, ATP luminescence, 48 h; Potency, µM (series often up to 46.2 µM), for the others: at the highest dose activity change, negative = growth inhibition, most hits filed as inhibitors; 420,000 compounds, 15% hits; note: potency is the fitted concentration of half-maximal effect; nearly all actives have a fitted effect of over 55% in size
#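 DT40 Tdp1-/-;hTDP1 cells, no CPT (DMSO vehicle only), 400 cells/well; compounds pin-transferred; ≥48 hr, 37 °C; CellTiter-Glo 30 min RT dark, luminescence read.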
# IL1B secr inh – qHTS for Inhibitors of Inflammasome Signaling: IL-1-beta AlphaLISA Primary Screen. THP-1 LPS/ATP IL-1B secretion, AlphaLISA, 16 h; hits give low values. activity change, % at 57.5 µM. 360,000 compounds, 4.7% hits. AID 743279, 2014; in the data active = activity change below about -50%; inconclusive = mostly about -30% to -49%
#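 Secreted IL-1B measured by AlphaLISA bead assay after 16 h compound exposure of THP-1 cells; compounds (final up to 57.5 uM) added 1 h before LPS (250 ng/mL) and ATP (1.25 mM) stimulation; lower signal means less secretion.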
# HT1080NT lethal – qHTS for induction of synthetic lethality in tumor cells producing 2HG: qHTS for the HT-1080-NT fibrosarcoma cell line; 360,000 compounds, 1.6% hits; Potency, µM (highest dose often 46.1 µM), inactives show top-dose activity, negative = less viability, hits mostly cytotoxic; HT-1080-NT fibrosarcoma viability, CellTiter-Glo ATP luminescence, 48 h;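 note: NT is the 2HG producing partner of a matched IDH1 knockdown line; potency is the fitted concentration of half-maximal effect; 0% = DMSO-treated cells and -100% = media-only wells without cells; nearly all actives have a fitted effect of over 55% in size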
#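 HT-1080-NT; 750 cells/well; 5% FBS RPMI; 48 h compound, 37 degrees C; CellTiter-Glo luminescence; curve fitting and curve-class assignment.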
# Active calls of the source: *; ? = inconclusive; nt = no result shown; [ ] = another dose, or the depositor's remark. An excerpt weighted towards active compounds, which were near 19% of everything screened. Unless noted, calls come from the whole dose curve; as a rule, active = well fitted curve in the direction sought with a large enough effect; inconclusive = small, poorly fitted or top-dose-only effect, or another doubt; inactive = no such curve, though single readings can be large; an effect the other way counts as inactive or inconclusive. Unless noted, % is set by controls: 0 for no effect and ±100 for the full control effect.
SMILES,HT1080 IDH1KD tx,TDP1 cell CPT,TDP1 cell noCPT,IL1B secr inh,HT1080NT lethal
COC(=O)c1scc(-c2ccc(C)cc2)c1S(=O)(=O)Nc1cc(OC)c(OC)c(OC)c1,nt,20.6µM*,?,nt,nt
COc1ccc(C(=O)NCc2nnc(SCC(=O)N3CCCc4ccccc43)o2)cc1OC,5.8%,-11.0%,-3.0%,-7.7,13.6%
Cc1cccc(Cn2c(SCc3ccc(C(=O)NCc4cccs4)cc3)nc3ccncc32)c1,nt,?,23.1µM*,nt,nt
CCCCN(CCCNC(=O)Cn1nc(CC)n2c(cc3sc(C)cc32)c1=O)Cc1ccccc1,8.2%,?,?,-2.2,2.7%
CCOc1ccc(-n2ccnc(SCC(=O)NCCc3ccccc3)c2=O)cc1,-11.0%,?,?,2.0,-12.5%
O=S(=O)(c1ccccc1)c1nc(-c2ccc(F)cc2)oc1N1CCCCCC1,nt,18.4µM*,14.6µM*,nt,nt
COc1cc(OC)cc(C(=O)NNC(=S)NCc2ccco2)c1,18.5%,-20.5%,-22.7%,7.8,17.8%
Cc1cc(C)c(C)c(S(=O)(=O)N2CCC(C(=O)Nc3ccccc3N3CCOCC3)CC2)c1C,6.9%,?,14.6µM*,-7.3,8.0%
Clc1ccccc1-c1nnc(SCc2nc(-c3ccccc3)no2)n1-c1ccccc1,nt,18.4µM*,7.31µM*,nt,nt
CCC(C)C(NC(=O)OCc1ccccc1)C(=O)NCC(c1ccccc1)N(C)C (stereo unspecified),8.7%,2.8%,?,-5.7,3.7%
O=C1ON=C(c2cccc([N+](=O)[O-])c2)/C1=C/c1ccc(O)cc1,?,11.6µM*,13µM*,-99.8*,?
CCc1cccc2c1NC(=O)C21N2CCCC2C(C(=O)c2ccc3ccccc3c2)C12C(=O)Nc1ccccc12 (stereo unspecified),-10.1%,18.4µM*,13µM*,-104.5*,-7.0%
N#Cc1ccc(N2CCOCC2)nc1,8.5%,1.3%,7.6%,-0.1,13.2%
O=S(=O)(c1cc(Br)c(Cl)s1)N1CCCC1,-1.9%,-23.6%,-26.6%,14.6,2.4%
CCOC(=O)C1=CC[C@@H](c2cccc(C)c2)N(S(=O)(=O)c2ccc(C)cc2)[C@H]1C(=O)OCC,-17.9%,14.6µM*,16.4µM*,0.0,-12.4%
CCn1c(SCC(=O)c2ccc(O)c(O)c2)nnc1-c1ccc(C)cc1,-13.8%,23.1µM*,?,49.5,-11.6%
CC(C)N(Cc1ccccc1)C(=O)COc1ccccc1,11.4%,?,?,2.7,17.4%
CCc1ccccc1NC(=O)COc1ccc2c(=O)c(Oc3cc(C)ccc3C)coc2c1,-9.8%,18.4µM*,23.1µM*,5.3,-2.8%
Cc1ccc(NC(=O)CCc2ccc(S(=O)(=O)N3CCOCC3)cc2)c(Cl)c1,-2.6%,-26.7%,?,3.4,-1.4%
Cc1ccc(S(=O)(=O)N2[C@@H](c3ccc(F)cc3)C(C(=O)O)=CC[C@H]2c2cccc(C)c2)cc1,-3.1%,7.3%,3.9%,23.4,15.8%
COc1ccc(CCNC(=O)C2CCN(S(=O)(=O)c3ccc4nc5c(c(C(=O)O)c4c3)CCCC5)CC2)cc1OC,11.6%,-2.2%,18.0%,-9.2,-2.3%
Cc1nc2cnc(N3CCOCC3)nc2n(CCC#N)c1=O,nt,?,-11.6%,nt,nt
CC1CN(C(=O)c2ccc(S(=O)(=O)Nc3cccc(C(F)(F)F)c3)cc2)CC(C)O1 (stereo unspecified),-18.0%,-27.6%,?,4.5,-8.0%
